Results reported in PubChem BioAssay (NCATS).
Values without a mark were called inactive. Entries that show only a call come without a potency. For part of these data: Potency and affinity values are given separately. Activity calls are given as the source filed them. How the calls were made is not given here.

How the values were obtained:
[1] = Ebola virus entry assay, green fluorescence channel
[2] = Ebola virus entry assay, blue channel fluorescence
[3] = Ebola virus entry assay, ratio channel
[4] = Ebola virus entry assay, green channel fluorescence
[5] = Ebola virus entry assay, reporter ratio channel; Channel type: primary
[6] = Ebola virus entry assay, blue channel (ratio component)

| Structure (SMILES) | efficacy [1] | outcome [2] | outcome [3] | outcome [4] | outcome [5] | outcome [6] | AC50 [5] | AC50 [3] |
| --- | --- | --- | --- | --- | --- | --- | --- | --- |
| C1CCN2C[C@@H]3C[C@@H](CN4CCCC[C@@H]34)[C@H]2C1 | 13.4% | inactive | inactive | inactive | inactive | inactive | – | – |
| Cc1ccc(Nc2c(F)cccc2Cl)c(CC(=O)O)c1 | -7.19% | inactive | inactive | inactive | inactive | inactive | – | – |
| Cn1c(=O)c2c(ncn2C)n(C)c1=O | -24.5% | inactive | inactive | inactive | inactive | inactive | – | – |
| CC(=O)N1C[C@H](O)C[C@H]1C(=O)O | 24.5% | inactive | inactive | inactive | inactive | inactive | – | – |
| CC1(C)OC(=O)Nc2ccc(Br)cc21 | -21.5% | inactive | inactive | inactive | inactive | inactive | – | – |
| CCCCN(CCCC)C(C(N)=O)c1ccc(OC)cc1 (stereo unspecified) | 14.3% | inactive | inactive | inactive | inactive | inactive | – | – |
| Nc1ccncc1N | -16.5% | inactive | inactive | inactive | inactive | inactive | – | – |
| Cc1[nH]c(C)c(Cl)c(=O)c1Cl | 22.5% | inactive | inactive | inactive | inactive | inactive | – | – |
| C[C@H]1COc2c(C3(N)CC3)c(F)cc3c(=O)c(C(=O)O)cn1c23 | 9.63% | inactive | inactive | inactive | inactive | inactive | – | – |
| CCCCOc1ccc(CC(=O)NO)cc1 | -9.53% | inactive | inactive | inactive | inactive | inactive | – | – |
| OCC(O)CN1CCN(c2ccccc2)CC1 (stereo unspecified) | 24.6% | inactive | inactive | inactive | inactive | inactive | – | – |
| CCOC(=O)C(C#N)=C(c1ccccc1)c1ccccc1 | 19.4% | inactive | inactive | inactive | inactive | inactive | – | – |
| C/C=C/c1ccc(OC)cc1 | -25.2% | inactive | inactive | inactive | inactive | inactive | – | – |
| CC(C)Cn1cnc2c1c(=O)n(C)c(=O)n2C | -27.1% | inactive | inactive | inactive | inactive | inactive | – | – |
| C[C@@H](O)[C@H]1C(=O)N2C(C(=O)O)=C([C@H]3CCCO3)S[C@H]12 | -19.1% | inactive | inactive | inactive | inactive | inactive | – | – |
| Cc1ncc(CSSCc2cnc(C)c(O)c2CO)c(CO)c1O | -36.5% | inactive | inactive | inactive | inactive | inactive | – | – |
| COc1cc2[nH]c(=O)[nH]c(=O)c2cc1OC | 23.8% | inactive | inactive | inactive | inactive | inactive | – | – |
| C/C=C/C(=O)N(CC)c1ccccc1C | 23.4% | inactive | inactive | inactive | inactive | inactive | – | – |
| O=C(Nc1ccc(C(=O)O)c(O)c1)c1ccccc1 | -10.4% | inactive | inactive | inactive | inactive | inactive | – | – |

| Structure (SMILES) | efficacy [1] | outcome [2] | outcome [3] | outcome [4] | outcome [5] | outcome [6] | AC50 [5] | AC50 [3] |
| --- | --- | --- | --- | --- | --- | --- | --- | --- |
| CCC1NC(=O)c2cc(S(N)(=O)=O)c(Cl)cc2N1 (stereo unspecified) | -10.3% | inactive | inactive | inactive | inactive | inactive | – | – |
| Cc1cn([C@H]2C[C@H](F)[C@@H](CO)O2)c(=O)[nH]c1=O | -14.7% | inactive | inactive | inactive | inactive | inactive | – | – |
| CN(C)C(=O)Oc1cccc([N+](C)(C)C)c1 | -10.1% | inactive | inactive | inactive | inactive | inactive | – | – |
| CCCCCN(CCCCC)C(=O)C(CCC(=O)O)NC(=O)c1ccc(Cl)c(Cl)c1 (stereo unspecified) | 12.6% | inactive | inactive | inactive | inactive | inactive | – | – |
| Nc1ccn([C@H]2CC[C@@H](CO)O2)c(=O)n1 | -13.2% | inactive | inactive | inactive | inactive | inactive | – | – |
| CCOC(=O)[C@@](C)(N)Cc1ccc(O)c(O)c1 | 38.1% | inactive | inactive | inactive | inactive | inactive | – | – |
| Cn1cc(C(=O)[C@@H]2CCc3nc[nH]c3C2)c2ccccc21 | 15.9% | inactive | inactive | inactive | – | inactive | 39.8 µM (active) | – |
| NS(=O)(=O)c1cc(C(=O)O)c(NCc2ccco2)cc1Cl | -30.8% | inactive | inactive | inactive | inactive | inactive | – | – |
| O=S1(=O)OC(c2ccc(O)cc2)(c2ccc(O)cc2)c2ccccc21 | 19.3% | inactive | inactive | inactive | inactive | inactive | – | – |
| N[C@H](C(=O)O)c1ccc(O)cc1 | 11.9% | inactive | inactive | inactive | inactive | inactive | – | – |
| COc1ccc(OC(=O)N(CC(=O)O)Cc2ccc(OCCc3nc(-c4ccccc4)oc3C)cc2)cc1 | -17% | inactive | inactive | inactive | inactive | inactive | – | – |
| COc1ccc2c(c1)C(=O)N(CCc1ccc(S(=O)(=O)NC(=O)NC3CCCCC3)cc1)C(=O)C2(C)C | -16.1% | inactive | inactive | inactive | inactive | inactive | – | – |
| O=C(O)Cn1c(C(=O)Nc2nc(-c3ccccc3Cl)cs2)cc2ccccc21 | -23.1% | inactive | inactive | inactive | inactive | inactive | – | – |
| C=CCCCCCCCCC(=O)O | -13.8% | inactive | inactive | inactive | inactive | inactive | – | – |
| OC[C@H]1O[C@@H](OCCc2ccc(O)cc2)[C@H](O)[C@@H](O)[C@H]1O | -19% | inactive | inactive | inactive | inactive | inactive | – | – |
| CN1[C@@H]2CC[C@H]1CC(OC(=O)c1c[nH]c3ccccc13)C2 (stereo partly specified) | 45% | inactive | inactive | inactive | – | inactive | 39.8 µM (active) | – |
| CCc1nnc(NS(=O)(=O)c2ccc(N)cc2)s1 | -8.59% | inactive | inactive | inactive | inactive | inactive | – | – |
| Nc1ccc(C(=O)NCC(=O)O)cc1 | 34% | inactive | inactive | inactive | inactive | inactive | – | – |
| COc1cc(NS(=O)(=O)c2ccc(N)cc2)ncn1 | 14.9% | inactive | inactive | inactive | inactive | inactive | – | – |

| Structure (SMILES) | efficacy [1] | outcome [2] | outcome [3] | outcome [4] | outcome [5] | outcome [6] | AC50 [5] | AC50 [3] |
| --- | --- | --- | --- | --- | --- | --- | --- | --- |
| COc1ccc(C(Cl)=C(c2ccc(OC)cc2)c2ccc(OC)cc2)cc1 | 25.3% | inactive | inactive | inactive | inactive | inactive | – | – |
| CCN(CC)CCN | -14.9% | inactive | inactive | inactive | inactive | inactive | – | – |
| CC(=O)Nc1ccn(C2COC(COC(=O)c3ccccc3)O2)c(=O)n1 (stereo unspecified) | -16% | inactive | inactive | inactive | inactive | inactive | – | – |
| COc1ccc(CCC(C)=O)cc1 | 11.4% | inactive | inactive | inactive | inactive | inactive | – | – |
| C=Cc1c(C)c2cc3[nH]c(cc4nc(cc5nc(cc1[nH]2)C(C)=C5CCC(=O)O)C(CCC(=O)O)=C4C)c(C)c3C=C | 15.1% | inactive | inactive | inactive | inactive | inactive | – | – |
| Cc1sccc1Br | -12.3% | inactive | inactive | inactive | inactive | inactive | – | – |
| CC(C(=O)O)c1ccc2c(c1)Cc1cccnc1O2 (stereo unspecified) | -16.5% | inactive | inactive | inactive | inactive | inactive | – | – |
| COC(=O)C1=C(C)NC(COC(N)=O)=C(C(=O)OC(C)C)C1c1cccc(Cl)c1Cl (stereo unspecified) | 27.1% | inactive | – | inactive | – | inactive | 22.4 µM (active) | 22.4 µM (active) |
| NC[C@H]1O[C@H](O[C@H]2[C@H](O)[C@@H](O[C@H]3O[C@H](CO)[C@@H](O)[C@H](N)[C@H]3O)[C@H](N)C[C@@H]2N)[C@H](N)[C@@H](O)[C@@H]1O | -12.5% | inactive | inactive | inactive | inactive | inactive | – | – |
| Cc1nnc(C(=O)NC(C)(C)c2nc(C(=O)NCc3ccc(F)cc3)c(O)c(=O)n2C)o1 | -16.5% | inactive | inactive | inactive | inactive | inactive | – | – |
| COCc1c(C(C)C)nc(C(C)C)c(/C=C/[C@@H](O)C[C@@H](O)CC(=O)O)c1-c1ccc(F)cc1 | 9.5% | inactive | inactive | inactive | inactive | inactive | – | – |
| C#C[C@]1(O)CC[C@H]2[C@@H]3CCC4=CC(=O)CC[C@@H]4[C@H]3CC[C@@]21C | -11.7% | inactive | inactive | inactive | inactive | inactive | – | – |
| C=C(C)C(=O)OCC(O)CO (stereo unspecified) | -24.2% | inactive | inactive | inactive | inactive | inactive | – | – |
| CCn1cc(C(=O)O)c(=O)c2cc(F)c(N3CCNCC3)nc21 | -17.3% | inactive | inactive | inactive | inactive | inactive | – | – |
| O=C(O)Cc1ccc2c(c1)C(=O)c1ccccc1CO2 | 17% | inactive | inactive | inactive | inactive | inactive | – | – |
| C/C(=N/NC(=O)c1ccncc1)C(=O)O | -27.5% | inactive | inactive | inactive | inactive | inactive | – | – |
| CC[N+](CC)(CC(=O)Nc1c(C)cccc1C)Cc1ccccc1 | -14.7% | inactive | inactive | inactive | inactive | inactive | – | – |
| C(=C\c1ccccc1)/CN1CCN(C(c2ccccc2)c2ccccc2)CC1 | 12.5% | inactive | inactive | inactive | inactive | inactive | – | – |
